The list is not random: actives were taken first. Their share in the collection is about 7.9%.
KB-3-1 tox – kills parental KB-3-1 adenocarcinoma cells; actives 1.4% (n = 400,000); Potency, µM (top dose mostly 46.1 µM), hits mostly cytotoxic; KB-3-1 viability, CellTiter-Glo ATP luminescence, 72 h; AID 1347075; further: on the % scale 0 is the no-effect control and ±100 the full control effect; nearly all actives have a fitted effect of over 60% in size
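Cytotoxicity measured as CellTiter-Glo luminescence after 72 h at 37 C. Compound titrations were pinned onto drug-naive KB-3-1 parental adenocarcinoma cells grown in DMEM with 10% FBS, and normalized data fitted to concentration-response curves.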
HT1080NT lethal – kills 2HG-producing HT-1080-NT fibrosarcoma cells. HT-1080-NT fibrosarcoma viability, CellTiter-Glo ATP luminescence, 48 h. Potency, µM (series often up to 46.1 µM), without a hit: at the highest dose activity, negative = less viability, hits mostly cytotoxic. actives 1.6% (n = 360,000);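 further: NT is the 2HG producing partner of a matched IDH1 knockdown line; 0% = DMSO-treated cells and -100% = media-only wells without cells; nearly all actives have a fitted effect of over 55% in size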
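Fibrosarcoma NT cells, 750 per well in 5% FBS RPMI, were exposed to compound for 48 hours. Viability: CellTiter-Glo luminescence.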
HT1080 IDH1KD tx – HT-1080 IDH1 knockdown cell toxicity (counter line). Potency, µM (doses to about 46.1 µM), inactives show top-dose activity, negative = toxicity, usual class: cytotoxic. HT-1080 IDH1 knockdown viability, ATP luminescence, 48 h. actives 2% (n = 360,000). AID 686971;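 further: 0% = DMSO wells and -100% = cell-free medium wells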
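Viability of IDH1-knockdown HT-1080 fibrosarcoma cells was assessed by CellTiter-Glo after 48 h at 37 °C with titrated compound; concentration-effect curves were classified by fit quality and response size.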
MCF10A rerep – inducers of DNA re-replication in MCF 10A breast cells. MCF 10A DNA re-replication, Hoechst nuclear intensity, 48 h. Potency, µM (doses to about 46.1 µM), inactives show at the highest dose activity, positive = re-replication, usual class: activators. actives 2.9% (n = 350,000). AID 624296; further: % of control where 0% means no effect; nearly all actives have a fitted effect of over 50% in size
SW480 rerep – induces DNA re-replication in SW480 colon adenocarcinoma cells. SW480 DNA re-replication, Hoechst DNA content imaging, 48 h. Potency, µM (doses to about 46.1 µM), for inactives: top-dose re-replication activation, usual class: activators. actives 1.8% (n = 340,000). AID 624297; further: % of control where 0% means no effect; nearly all actives have a fitted effect of over 55% in size
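Image-based DNA-content assay: after two days of treatment, nuclei were labelled with the DNA dye Hoechst and imaged, and hits were compounds raising the count of nuclei showing high fluorescence intensity.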
KB-V1 MDR tox – kills drug-selected multidrug resistant KB-V1 cells; KB-V1 MDR cells viability, CellTiter-Glo, 72 h; Potency, µM (series often up to 46.1 µM), actives largely listed as cytotoxic; actives 3.4% (n = 400,000); AID 1347076; further: on the % scale 0 is the no-effect control and ±100 the full control effect; nearly all actives have a fitted effect of over 60% in size
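Cytotoxicity toward P-gp-expressing KB-V1 cells was determined as loss of CellTiter-Glo luminescence after 72 h at 37 degrees C. Compounds were tested in quantitative HTS format across a concentration range, with curves fitted to normalized data.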
Active calls of the source: *; i = inactive; ? = inconclusive; . = no result given; ! = repeats disagree; [ ] = remark or other dose. The call rests on the fitted dose curve; in most records, active means well fitted curve in the direction sought with a large enough effect; inconclusive means small, poorly fitted or top-dose-only effect, or another doubt; inactive means no such curve, though single readings can be large; an effect the other way counts as inactive or inconclusive. Potency means the concentration at half of the fitted maximal effect.

SMILES | KB-3-1 tox | HT1080NT lethal | HT1080 IDH1KD tx | MCF10A rerep | SW480 rerep | KB-V1 MDR tox
Cc1ccc(-c2nnn(CC(=O)N(CC(=O)NC3CCCC3)c3ccc(F)c(Cl)c3)n2)o1 | ? | ? | 16.4µM* | 15.5% | -2.6%[9.22 µM] | ?
Cc1cc2[nH]c(=O)c(=O)[nH]c2cc1S(=O)(=O)N1CCN(c2cccc(C(F)(F)F)c2)CC1 | i | -1.2% | -19.6% | 16.4µM* | -11.0% | i
CC(C)N(Cc1nc(-c2ccc(Cl)cc2)no1)C(=O)c1ccco1 | ? | . | . | . | . | i
O=C(Cn1ncn2nc(-c3cccs3)cc2c1=O)NCc1ccccc1Cl | i | . | . | . | . | i
CC(C)c1ccc(OCCCCCN2CCOCC2)cc1 | i | -9.0% | 5.3% | ? | 0.9% | i
Cc1ccc2nc(-c3ccc(Cl)c(NC(=O)COc4cccc(C)c4C)c3)oc2c1 | i | . | . | . | . | ?
Cc1cc(Nc2cccc(C(F)(F)F)c2)nc2ccc(NC(=O)Cc3ccc(Cl)cc3)cc12 | i | . | . | . | . | i
Cc1cc(Br)ccc1OCCn1ccnc1 | i | -1.6% | 0.7% | 9.2% | 1.7% | 16.4µM*
COc1ccc(-c2cc(=O)oc3cc(OC(=O)C4CCCCC4)c(Cl)cc23)cc1 | i | -6.6% | -11.1% | 11.6µM* | 11.6µM* | i
CCOC(=O)Cc1c(C)nc2c(-c3ccc(Cl)cc3)c(C)nn2c1C | i | -14.5% | 2.0% | 23.1µM* | ? | ?
Cc1ccccc1N1CCN(C2=NC(=O)/C(=C\c3cccs3)S2)CC1 | ? | ? | ? | 6.51µM* | ? | i
CC(=O)CC(=O)Nc1ccc2ccccc2c1 | i | 6.0% | 2.5% | -2.1% | -16.3% | i
O=C(COC(=O)c1c(Cl)cccc1Cl)Nc1ccccc1Br | i | -1.2% | 3.0% | ? | 7.2% | 18.4µM*
Cc1ccc(-c2cc(C(F)(F)F)n3nc(C(=O)N4CCN5CCCC5C4)cc3n2)cc1 (centres undefined) | i | ? | ? | ? | ? | i
COc1ccc(CNCCCSc2ncccn2)cc1OC | i | -3.2% | -5.4% | 1.6% | -0.4% | i
O=C(Nc1ccc(Cl)cc1)c1nc[nH]c1C(=O)NCCCCNC(=O)c1[nH]cnc1C(=O)Nc1ccc(Cl)cc1 | ? | 7.4% | 8.6% | -11.8% | 4.5% | 20.6µM*
Cc1ccc(C)c(NC(=O)C2CCCN(c3nc4ccccc4s3)C2)c1 (centres undefined) | i | . | . | . | . | i
COc1ccc(Cl)cc1NS(=O)(=O)c1ccc(S(=O)(=O)N2CCCC2)cc1 | i | -28.6% | -23.9% | -9.5% | 7.7% | i
CCCCn1c(SCC(N)=O)nc2c(sc3ccccc32)c1=O | i | 22.4µM* | -9.5% | 3.3% | -26.0% | i
CC(C)C(=O)OC1=CN(Cc2ccccc2)S(=O)(=O)c2ccccc21 | i | . | . | . | . | i
CC(O)(CS(=O)(=O)Cc1ccc(Cl)cc1)C(=O)Nc1cccc(C(F)(F)F)c1 (centres undefined) | i | ? | 12.6µM* | -18.8% | -1.3% | i
CC(C)Cn1cc(NC(=O)N2CCN(c3ccccc3F)CC2)c2ccccc2c1=O | i | . | . | . | . | ?
Cn1c(=O)n(C)c2cc(N3CCOCC3)c(NS(=O)(=O)c3cccc(C#N)c3)cc21 | i | . | . | . | . | i
COc1cccc(-c2c(-c3cc(OC)cc(OC)c3)n(C)c3ccc(-c4cnc(OC)nc4)cc23)c1 | 13µM* | -4.0% | 1.8% | ? | 2.2% | ?
CCCCS(=O)(=O)/C=C\C1C2C=CC(C2)C1S(=O)(=O)CCCC (centres undefined) | i | -3.9% | -1.1% | 11.3% | 6.1% | i
SMILES | KB-3-1 tox | HT1080NT lethal | HT1080 IDH1KD tx | MCF10A rerep | SW480 rerep | KB-V1 MDR tox
C[C@@H]1CC=C[C@H]2[C@H]1C(=O)N(Cc1ccccc1)[C@H]2c1ccc(-c2ccoc2)cc1F | i | ? | -17.6% | 18.4µM* | 2.9% | i
Nc1cccnc1S(=O)(=O)c1cccc(C(F)(F)F)c1 | i | -3.3% | -5.7% | -1.6% | 2.91µM* | i
CCc1ccc(NC(=O)CSC2=Nc3ccccc3C3=NC(CCC(=O)NCc4ccco4)C(=O)N23)cc1 (centres undefined) | i | . | . | . | . | i
Brc1ccc2[nH]c3c(c2c1)CCC3 | ? | -12.9% | -21.3% | -0.7% | 13.6% | i
Cc1noc(C)c1COc1ccccc1C(=O)N1CCN(S(=O)(=O)c2ccccc2F)CC1 | i | -7.3% | -8.7% | 2.4% | 1.6% | ?
Cn1c(=O)c2c(nc(SCCN3CCCCC3)n2C)n(C)c1=O | i | 3.5% | 2.8% | 1.5% | -4.5% | i
O=C(N/N=C1\CC(c2ccccc2)Oc2ccccc21)c1cccnc1 (centres undefined) | i | ? | 11.6µM* | 7.3% | ? | ?
Cc1ccc(CNC(=O)c2ccc(CS(=O)(=O)Cc3ccc(C)cc3)o2)cc1 | i | . | . | . | . | i
COc1ccc(-c2cc(-c3ccccc3)c(C#N)c(S(C)=O)n2)cc1 (centres undefined) | ? | ? | ? | 5.17µM* | ? | i
CCN(CC)S(=O)(=O)c1ccc(C)c(NC(=S)N2CCN(Cc3ccc4c(c3)OCO4)CC2)c1 | 23.1µM* | ? | 20.6µM* | ? | -5.2% | ?
CCn1ccnc1CN(C)C(=O)c1cc(COc2ccc(OC)c3ccccc23)on1 | i | -25.4% | ? | -0.2% | 2.4% | i
CC(C)CCOc1ccc(CC(=O)NO)cc1 | i | . | . | . | . | i
CCOc1ccc2nc(NCCNC(=O)Nc3cccc(C)c3)c(C#N)cc2c1 | ? | ? | ? | ? | 9.2µM* | ?
COc1ccccc1N1CCN(C(=O)c2cc3c(=O)n(Cc4cccnc4)ccc3nc2C)CC1 | i | . | . | . | . | i
Cc1cccc(-c2cc(-c3ccccc3)nc(SCC(=O)Nc3ccccc3)c2C#N)c1 | i | . | . | . | . | i
CC(Oc1ccc(C#N)cc1)C(=O)N1CC=C(c2ccccc2)CC1 (centres undefined) | 16.4µM* | ? | ? | 16.4µM* | ? | 13µM*
N#C/C(=C\c1ccc(-c2ccccc2C(=O)O)o1)c1nc2ccccc2[nH]1 | i | 22.2% | 12.1% | ? | ? | ?
CCOc1cccc2sc(NC(=O)CCS(=O)(=O)c3ccccc3)nc12 | ? | -4.1% | ? | 20.6µM* | 20.6µM* | ?
N#Cc1c(NC(=O)CSc2ncc(-c3ccccc3)n2CC2CCCO2)sc2c1CCCC2 (centres undefined) | ? | ? | ? | ? | 4.6% | 3.26µM*
Fc1ccc(CNn2cnnc2SCc2ccc(F)cc2)cc1 | i | -23.6% | ? | 5.0% | 1.0% | ?
